# Screens (PubChem BioAssay)
# Shown are actives, neighbours in structure and some others; about 6.3% of the full set was active somewhere.
# MK inhibit = S. pneumoniae MK inhibitors, primary screen, biochemical, PK/LDH-coupled NADH absorbance; purified MK, PK/LDH-coupled NADH absorbance 340 nm; hit rate 0.48% among 65,000; inhibition, % at 10 µM;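 active = ranked among the strongest by inhibition in the single 10 µM screen, a fixed top-ranked set picked for dose follow-up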
# Abs 340nm = compound light absorbance at 340 nm, profiling panel, artefact control, biochemical, MLSMR library, data from PS, PMK, MK assays; compound absorbance at 340 nm, fold over control; fold change at 10 µM; 65,000 tested, under 10 active;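 active = at 10 µM dose, initial 340 nm absorbance at least 2 fold that of control wells; inactive = change under 2 fold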;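 also: initial absorbance extrapolated from kinetic A340 decline of NADH oxidation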
# Autofluor 339 = intrinsic fluorescence of library compounds, ex339/em460 – biochemical, MLSMR library, data from DPM-DC assay, artefact control, profiling panel; compound autofluorescence, ex339/em460 nm, NADH buffer; hits give high values; 1 = no-compound wells, NADH background; fluorescence fold increase at 10 µM; hit rate 5.5% among 65,000; AID 709, 2007;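 active = at 10 µM, mean starting fluorescence two-fold or more over control wells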;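 also: signal is the first read of a kinetic run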
# Spn PMK inh = S. pneumoniae PMK inhibitors, primary screen, biochemical, mevalonate pathway, pilot trial included; inhibition, % at 10 µM; AID 539, 2006; phosphomevalonate kinase (Streptococcus pneumoniae D39); hit rate 0.49% among 65,000; purified PMK, PK/LDH-coupled NADH absorbance 340 nm;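 active = top-ranked compounds by inhibition in the single 10 µM screen, taking a fixed number of the strongest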;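 also: 0% = full reaction with DMSO carrier and 100% = background rate without enzyme reaction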
# NADH enzymes = inhibitors of PK/LDH coupling enzymes, profiling panel, artefact control, biochemical, MLSMR library; coupled PK/LDH NADH assays, four targets; IC50, µM (series often up to 10 µM), without a hit: at the top dose inhibition; hit rate 0.02% among 65,000; AID 774, 2007;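 active = single-dose screening hits from any of four coupled enzyme assays that gave an IC50 when retested across doses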;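 also: the DPM-DC format reads NADH fluorescence rather than 340 nm absorbance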
# Spn DPM-DC inh = S. pneumoniae DPM-DC inhibitors, primary screen, biochemical, PK/LDH-coupled NADH fluorescence; calls only at 10 µM; hit rate 0.49% among 65,000; purified DPM-DC; AID 556, 2006; diphosphomevalonate decarboxylase (Streptococcus pneumoniae D39);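 active = the 320 compounds with the highest percent inhibition in the single-dose primary screen, excluding strongly autofluorescent ones, cut at about 32% in these data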;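 also: kinetic rate of NADH fluorescence loss reporting ADP formed by the decarboxylase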
# Starred values were filed as active, the others as inactive; i = inactive; · = no result shown; + = active, no number.
SMILES,MK inhibit,Abs 340nm,Autofluor 339,Spn PMK inh,NADH enzymes,Spn DPM-DC inh
Cc1nc(NC(=O)c2ccco2)sc1C(=O)Nc1ccc(Br)cc1,0,1.2,1.2,25*,10%,i
CC(C)C(=O)N(Cc1cc2ccccc2[nH]c1=O)C(C)C,9,1,1.2,6,5%,i
Cc1c(C#N)sc2nc(-c3ccccc3)nc(N3CCCC3)c12,3,1.1,2.5*,0,2%,·
Cc1cccn2c(=O)c3cc(C#N)c(=N)n(Cc4cccnc4)c3nc12,10,1,1.2,0,9%,i
COc1ccccc1Cn1c(=O)c2ccccc2n2c(SCC(=O)N3CCCCC3)nnc12,0,1,1.1,13,4%,i
COc1ccc(-c2nc(CN3CCC(C(=O)NC(C)C)CC3)c(C)o2)cc1OC,6,0.99,1.1,10,5%,i
COC(=O)c1nc2n(n1)C(c1cc(OC)ccc1OC)C(C(=O)OC1CCCCC1)=C(C)N2 (stereo not given),12,1.1,1,2,5%,i
CCC(C)c1ccc2oc(-c3ccc(NC(=O)c4ncn[nH]4)cc3)nc2c1 (stereo not given),11,1.2,3.6*,0,6%,·
Cc1nc2c(C(=O)N3CCN(c4ccccn4)CC3)cnn2c(C)c1Cc1cccc(Cl)c1,0,1,1.3,11,4%,i
CC(C)C1N=C2c3ccccc3N=C(SCC(=O)NCCc3ccc(S(N)(=O)=O)cc3)N2C1=O (stereo not given),10,1,2.4*,8,7%,i
COCC(=O)Nc1c(C(=O)Nc2ccccc2OC)oc2ccccc12,2,1,1.2,11,2%,i
COc1cc(CN2CC(C)OC(C)C2)cc(OC)c1 (stereo not given),45*,1,1.1,0,15%,i
CCOC(=O)c1c(C)oc2c(CN3CCN(C)CC3)c(Br)c(OC)c(O)c12,7,1,1.1,14,7%,i
CC1CC(C)CN(CCCNC(=O)Cn2ncc3c(=O)oc4ccccc4c32)C1 (stereo not given),10,0.99,0.57,7,18%,+
N=c1c(C(=O)NCc2ccccc2)cc2c(=O)n3ccccc3nc2n1CCCN1CCOCC1,3,1,3.7*,10,7%,·
COC(=O)c1sc2nc(-c3ccco3)ccc2c1N,18,1.2,2.9*,0,24%,+
Cc1nnc2sc(-c3ccc(NC(=O)CSc4ccc(Cl)cc4)cc3)nn12,4,1.1,1.6,5,4%,i
COc1ccc(CC(=O)Nc2ccc(-c3nc4cc(C)ccc4o3)c(O)c2)cc1OC,0,1.2,2.2*,4,2%,·
CCCCc1c(C)c2ccc(OC)c(/C(C)=N\O)c2oc1=O,·,1.1,2.5*,9,12%,i
COc1ccc(Cn2c(CCC(=O)NCc3ccco3)nc3cccnc32)cc1,1,1,1.1,18,6%,i
COC(=O)c1c(-c2ccccc2)csc1NC(=O)c1ccco1,0,1,4.9*,10,5%,·
COc1ccccc1-c1c(C)nn2c(NCCN3CCCC3)cc(C)nc12,1,1.1,1.1,5,2%,i
COC(=O)c1cc(Nc2ncnc3c2cnn3-c2ccccc2)cc(C(=O)OC)c1,3,1.1,1.4,0,2%,i
COC(=O)c1nonc1NCn1nnc2ccccc21,7,0.98,1.1,29*,12%,i
N#Cc1nc(-c2ccccc2F)oc1NCc1cccc2c1OCO2,4,1,1.7,0,1%,i
Cc1ccc(-c2noc(-c3cccs3)n2)cc1,4,1.1,1.1,0,1%,i
COC(=O)c1sc2ccccc2c1N,6,1.1,2.1*,7,7%,·
COc1ccc(S(=O)(=O)c2ccc(OC)c(OC)c2)cc1OC,6,1,1,9,6%,i
